Inconclusive results are not listed. Values without a mark were called inactive. Calls follow the shape of the dose curve; as a rule, active = well fitted curve in the direction sought with a large enough effect; inconclusive = small, poorly fitted or top-dose-only effect, or another doubt; inactive = no such curve, though single readings can be large; an effect the other way counts as inactive or inconclusive.
Target: Aldehyde dehydrogenase, mitochondrial (Homo sapiens) (UniProt P05091)
Assay: qHTS for Inhibitors of the Aldehyde Dehydrogenase Family (ALDH2) Primary screen (AID 2061308);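 also: plate controls were vehicle for no effect and reference inhibitor for full effect; nearly all actives have a fitted effect of over 55% in size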
Conditions: ALDH2 enzyme inhibition qHTS, 1536-well; series mostly up to 56 µM; activity change, negative = inhibition: at the top concentration

Structure (SMILES)	activity change, negative = inhibition
O=C(Nc1ccc(S(=O)(=O)Nc2nccs2)cc1)c1ccncc1	-5.09%
Cc1cc(C)nc(NC(=S)N2CCN(c3cnc4nccn4c3)CC2)c1	-8.01%
Cc1nc(Nc2ccccc2)c2nc(-c3ccccc3)n(CCCN3CCCCC3C)c2n1 (stereo not given)	13.3%
O=C(c1c(F)cccc1F)N1CCN(S(=O)(=O)c2ccc3c(c2)OCCO3)CC1	-0.0653%
C=C1C(=O)OC2/C=C(\C)CC/C=C(\C(=O)O)CC/C=C(\C)CCC12 (stereo not given)	-1.35%
CC(=O)OC1CC2C3(C)CCC(OC(=O)CC(=O)O)C(C)(C)C3CCC2(C)C2(C)CCC(C3(C)CCC(=O)O3)C12 (stereo not given)	-11.5% [at 28 µM]
Cc1cc(-c2nnc3n2CCCCC3)c(C)n1-c1ccc(C#N)cc1	-11.8%
O=S(=O)(NC1CCC(NS(=O)(=O)c2c(F)cccc2F)CC1)c1ccc2c(c1)OCCO2 (stereo not given)	12.7%
N#Cc1ccc(-c2nc(NCc3ccc(-c4ccnc(C(F)(F)F)c4)cc3)c3ccccc3n2)cc1	4.77%
Cc1cccc(CNc2ncnc3ccc(-c4cccc(Cl)c4)cc23)c1	-4.65%
Cc1nc(CNc2ncnc3ccc(-c4ccc(CO)o4)cc23)cs1	-14.5%
O=S(=O)(NC1CCN(S(=O)(=O)c2c(F)cccc2F)CC1)c1ccc2c(c1)OCCO2	2.22%
CCCCC1CCC(C(=O)Nc2ccc(S(=O)(=O)Nc3nccs3)cc2)CC1 (stereo not given)	5.41%
Cc1cc(C)nc(NC(=S)N2CCN(c3cccc(C(F)(F)F)n3)CC2)c1	-23.2%
COc1ccc(C2=Nn3c(nnc3-c3ccccc3C(F)(F)F)SC2)cc1OCC1CC1	0.466%
Fc1ccc(-c2nc(-c3c(F)cccc3F)[nH]c2-c2ccncc2)cc1	-2.4%
O=C1CCCC2=C1C(c1[nH]ncc1Cl)N=C(Nc1nc3cc([S+](=O)([O-])N4CCCC4)ccc3o1)N2 (stereo not given)	-6.93%
O=C1CCCC2=C1C(c1[nH]ncc1Cl)NC(=NCc1nccs1)N2 (stereo not given)	-15.5%
CCn1cnc2c(Nc3ccc(CCC(=O)N=C(N)N)cc3)nc(C#N)nc21	6.13%
O=C(O)c1ccc(O)c2ncc(N3CCCCC3CCc3ccccn3)cc12 (stereo not given)	-13%

Structure (SMILES)	activity change, negative = inhibition
COCCN(CCOC)c1nc(C)nc2c1nc(-c1ccccc1)n2CCN(C)C	7.64%
CC(C)c1ccccc1-c1nc(NCc2ccc(-c3cccnc3)cc2)c2ccsc2n1	8%
CCc1cccc(Nc2nn3c(=O)c4ccccc4nc3s2)c1	-20.6%
N#Cc1nc(Nc2cc(F)cc(F)c2)c2ncn(CCN3CCCC3)c2n1	-4.17%
COc1ccc2nc(-c3cccc(OCc4ccccc4)c3)sc2c1	6.75%
O=C(OCC#CCSc1nnc(-c2ccc3ccccc3c2)o1)c1ccc(F)cc1	2.29%
COc1cccc(C2c3c(ncn(-c4ccc(C#N)cc4)c3=N)Oc3ccc4ccccc4c32)c1 (stereo not given)	1.03%
COc1cc(OC)cc(-c2nnc3n2N=C(c2cc(OC)ccc2OC)CS3)c1	6.77%
NC(=O)c1ccccc1-c1noc(-c2ccccc2F)n1	11.8%
NCCCC[C@H](N)C(=O)Nc1ccc(Cl)cc1C(=O)c1ccc[nH]1	-17.9%
COc1cc(O)c(C(CC(=O)N2CCCC(C)C2)c2ccc3c(c2)OCO3)c(OC)c1 (stereo not given)	-9.31%
N#Cc1ccccc1S(=O)(=O)N1CCN(S(=O)(=O)c2ccc3c(c2)OCCO3)CC1	19.2%
CCCCNc1nc(C)nc2c1nc(-c1ccccc1)n2CCN(C)C	15.1%
CC(=O)O[C@@H]1CC[C@@]2(C)C(CC[C@]3(C)C2[C@H](O)C=C2[C@H]4[C@@H](C)[C@H](C)CC[C@]4(C)CC[C@]23C)[C@@]1(C)C(=O)O (stereo not given in full)	4.65% [at 28 µM]
O=C(Nc1ccc(Cl)nc1)Nc1nnc(-c2ccncc2)s1	7.72%
Cc1ccnc(NC(=S)N2CCCc3ccc(C(F)(F)F)cc32)c1	-17.6%
Cc1cc2c(s1)c1cnn(Cc3ccccc3F)c(=O)c1n2Cc1ccccc1F	6.2%
O=[S+]([O-])(c1ccc2c(c1)OCCO2)N1CCN([S+](=O)([O-])c2ccc(F)cc2Cl)CC1	6%
NC(=O)C1CCN(c2cc(-c3ccc4c(c3)OCCCO4)ncn2)CC1	1.25%
O=c1[nH]ccc2nc(-c3ccc(CN4CCC(c5nc(-c6ccccn6)n[nH]5)CC4)cc3)c(-c3ccccc3)cc12	-29.1%

Target: Retinaldehyde dehydrogenase 3 (Homo sapiens) (UniProt P47895)
Assay: qHTS for Inhibitors of the Aldehyde Dehydrogenase Family (ALDH1A3) Primary screen (AID 2061315);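 also: plate controls were DMSO vehicle for no effect and reference inhibitor for full effect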
Conditions: ALDH inhibition qHTS; series mostly up to 56 µM; activity change, negative = inhibition: at the top concentration

Structure (SMILES)	activity change, negative = inhibition
O=C(Nc1ccc(S(=O)(=O)Nc2nccs2)cc1)c1ccncc1	5.21%
Cc1cc(C)nc(NC(=S)N2CCN(c3cnc4nccn4c3)CC2)c1	-9.48%
Cc1nc(Nc2ccccc2)c2nc(-c3ccccc3)n(CCCN3CCCCC3C)c2n1 (stereo not given)	6.69%
O=C(c1c(F)cccc1F)N1CCN(S(=O)(=O)c2ccc3c(c2)OCCO3)CC1	2.52%
C=C1C(=O)OC2/C=C(\C)CC/C=C(\C(=O)O)CC/C=C(\C)CCC12 (stereo not given)	7.08%
CC(=O)OC1CC2C3(C)CCC(OC(=O)CC(=O)O)C(C)(C)C3CCC2(C)C2(C)CCC(C3(C)CCC(=O)O3)C12 (stereo not given)	5.15% [at 28 µM]
Cc1cc(-c2nnc3n2CCCCC3)c(C)n1-c1ccc(C#N)cc1	5.64%
O=S(=O)(NC1CCC(NS(=O)(=O)c2c(F)cccc2F)CC1)c1ccc2c(c1)OCCO2 (stereo not given)	-0.156%
N#Cc1ccc(-c2nc(NCc3ccc(-c4ccnc(C(F)(F)F)c4)cc3)c3ccccc3n2)cc1	-2.18%
Cc1cccc(CNc2ncnc3ccc(-c4cccc(Cl)c4)cc23)c1	9.85%
Cc1nc(CNc2ncnc3ccc(-c4ccc(CO)o4)cc23)cs1	0.86%
O=S(=O)(NC1CCN(S(=O)(=O)c2c(F)cccc2F)CC1)c1ccc2c(c1)OCCO2	-9.53%
CCCCC1CCC(C(=O)Nc2ccc(S(=O)(=O)Nc3nccs3)cc2)CC1 (stereo not given)	20.7%
Cc1cc(C)nc(NC(=S)N2CCN(c3cccc(C(F)(F)F)n3)CC2)c1	19.3%
COc1ccc(C2=Nn3c(nnc3-c3ccccc3C(F)(F)F)SC2)cc1OCC1CC1	3.25%
Fc1ccc(-c2nc(-c3c(F)cccc3F)[nH]c2-c2ccncc2)cc1	7.23%
O=C1CCCC2=C1C(c1[nH]ncc1Cl)N=C(Nc1nc3cc([S+](=O)([O-])N4CCCC4)ccc3o1)N2 (stereo not given)	15%
O=C1CCCC2=C1C(c1[nH]ncc1Cl)NC(=NCc1nccs1)N2 (stereo not given)	17.2%
CCn1cnc2c(Nc3ccc(CCC(=O)N=C(N)N)cc3)nc(C#N)nc21	41.2%
O=C(O)c1ccc(O)c2ncc(N3CCCCC3CCc3ccccn3)cc12 (stereo not given)	30.1%

Structure (SMILES)	activity change, negative = inhibition
COCCN(CCOC)c1nc(C)nc2c1nc(-c1ccccc1)n2CCN(C)C	-4.99%
CC(C)c1ccccc1-c1nc(NCc2ccc(-c3cccnc3)cc2)c2ccsc2n1	9.89%
CCc1cccc(Nc2nn3c(=O)c4ccccc4nc3s2)c1	-6.92%
N#Cc1nc(Nc2cc(F)cc(F)c2)c2ncn(CCN3CCCC3)c2n1	6.4%
COc1ccc2nc(-c3cccc(OCc4ccccc4)c3)sc2c1	-8.51%
O=C(OCC#CCSc1nnc(-c2ccc3ccccc3c2)o1)c1ccc(F)cc1	1.04%
COc1cccc(C2c3c(ncn(-c4ccc(C#N)cc4)c3=N)Oc3ccc4ccccc4c32)c1 (stereo not given)	-3.09%
COc1cc(OC)cc(-c2nnc3n2N=C(c2cc(OC)ccc2OC)CS3)c1	-1.07%
NC(=O)c1ccccc1-c1noc(-c2ccccc2F)n1	-10.9%
NCCCC[C@H](N)C(=O)Nc1ccc(Cl)cc1C(=O)c1ccc[nH]1	9%
COc1cc(O)c(C(CC(=O)N2CCCC(C)C2)c2ccc3c(c2)OCO3)c(OC)c1 (stereo not given)	11.7%
N#Cc1ccccc1S(=O)(=O)N1CCN(S(=O)(=O)c2ccc3c(c2)OCCO3)CC1	8.15%
CCCCNc1nc(C)nc2c1nc(-c1ccccc1)n2CCN(C)C	6.95%
CC(=O)O[C@@H]1CC[C@@]2(C)C(CC[C@]3(C)C2[C@H](O)C=C2[C@H]4[C@@H](C)[C@H](C)CC[C@]4(C)CC[C@]23C)[C@@]1(C)C(=O)O (stereo not given in full)	-2.28% [at 28 µM]
O=C(Nc1ccc(Cl)nc1)Nc1nnc(-c2ccncc2)s1	3.11%
Cc1ccnc(NC(=S)N2CCCc3ccc(C(F)(F)F)cc32)c1	-18%
Cc1cc2c(s1)c1cnn(Cc3ccccc3F)c(=O)c1n2Cc1ccccc1F	2.87%
O=[S+]([O-])(c1ccc2c(c1)OCCO2)N1CCN([S+](=O)([O-])c2ccc(F)cc2Cl)CC1	-6.61%
NC(=O)C1CCN(c2cc(-c3ccc4c(c3)OCCCO4)ncn2)CC1	-7.23%
O=c1[nH]ccc2nc(-c3ccc(CN4CCC(c5nc(-c6ccccn6)n[nH]5)CC4)cc3)c(-c3ccccc3)cc12	37.5%

— PubChem BioAssay (NCATS)
